# In PMC8384837, “Expanding the binding specificity for RNA recognition by a PUF domain”:
# Assays:
# Assay in all cases: yeast three-hybrid, YBZ-1, SC-Leu-His + 0.5 mM 3-AT, 4 days
# Conditions in all cases: tags: N-Gal4 AD-HA kept; label: inside an RPR1-promoter hybrid RNA with tandem MS2 sites; ssRNA
# PUM1 PUF domain R3-FRM = PUM1 PUF domain R3-FRM (Homo sapiens, UniProt Q14671 828-1176, C935F;Q939M)
# How it was run: (§1)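 Matching RNA elements and Pumilio-1 PUF domain libraries, randomized at the three base-contacting residues of every repeat, were co-expressed from a centromeric plasmid in strain YBZ-1 (LexA–MS2 coat fusion, HIS3 reporter). The repeat regions were PCR-amplified and Illumina-sequenced from cells grown four days on SC-Leu (input) or SC-Leu-His + 0.5 mM 3-AT (selection). The interaction score is the log change in variant frequency from input to selection. It is computed in log2, with a pseudocount of 1 for absent variants.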
# PUM1 PUF domain R3-RQW = PUM1 PUF domain R3-RQW (Homo sapiens, UniProt Q14671 828-1176, C935R;R936Q;Q939W)
# How it was run: as §1
# PUM1 PUF domain R7-GQR = PUM1 PUF domain R7-GQR (Homo sapiens, UniProt Q14671 828-1176, S1079G;N1080Q;E1083R)
# How it was run: as §1
# PUM1 PUF domain R7-EFR = PUM1 PUF domain R7-EFR (Homo sapiens, UniProt Q14671 828-1176, S1079E;N1080F;E1083R)
# How it was run: as §1
# PUM1 PUF domain R1-RVM = PUM1 PUF domain R1-RVM (Homo sapiens, UniProt Q14671 828-1176, S863R;R864V;Q867M)
# How it was run: as §1
# PUM1 PUF domain R5-RAR = PUM1 PUF domain R5-RAR (Homo sapiens, UniProt Q14671 828-1176, C1007R;R1008A;Q1011R)
# How it was run: as §1
# PUM1 PUF domain R5-RQL = PUM1 PUF domain R5-RQL (Homo sapiens, UniProt Q14671 828-1176, C1007R;R1008Q;Q1011L)
# How it was run: as §1
# PUM1 PUF domain R5-FRL = PUM1 PUF domain R5-FRL (Homo sapiens, UniProt Q14671 828-1176, C1007F;Q1011L)
# How it was run: as §1
# PUM1 PUF domain R3-FCV = PUM1 PUF domain R3-FCV (Homo sapiens, UniProt Q14671 828-1176, C935F;R936C;Q939V)
# How it was run: as §1
# PUM1 PUF domain R1-SPE = PUM1 PUF domain R1-SPE (Homo sapiens, UniProt Q14671 828-1176, R864P;Q867E)
# How it was run: as §1
# PUM1 PUF domain R1-RCV = PUM1 PUF domain R1-RCV (Homo sapiens, UniProt Q14671 828-1176, S863R;R864C;Q867V)
# How it was run: as §1
# PUM1 PUF domain R1-KLE = PUM1 PUF domain R1-KLE (Homo sapiens, UniProt Q14671 828-1176, S863K;R864L;Q867E)
# How it was run: as §1
# PUM1 PUF domain R4-FAA = PUM1 PUF domain R4-FAA (Homo sapiens, UniProt Q14671 828-1176, N971F;H972A;Q975A)
# How it was run: as §1
# PUM1 PUF domain R4-PHC = PUM1 PUF domain R4-PHC (Homo sapiens, UniProt Q14671 828-1176, N971P;Q975C)
# How it was run: as §1
# PUM1 PUF domain R5-DFL = PUM1 PUF domain R5-DFL (Homo sapiens, UniProt Q14671 828-1176, C1007D;R1008F;Q1011L)
# How it was run: as §1
# PUM1 PUF domain R4-CLQ = PUM1 PUF domain R4-CLQ (Homo sapiens, UniProt Q14671 828-1176, N971C;H972L)
# How it was run: as §1
# PUM1 PUF domain R6-HFL = biological target: T1, PUM1 PUF domain R6-HFL (Homo sapiens, UniProt Q14671 828-1176, N1043H;Y1044F;Q1047L)
# T1 sequence: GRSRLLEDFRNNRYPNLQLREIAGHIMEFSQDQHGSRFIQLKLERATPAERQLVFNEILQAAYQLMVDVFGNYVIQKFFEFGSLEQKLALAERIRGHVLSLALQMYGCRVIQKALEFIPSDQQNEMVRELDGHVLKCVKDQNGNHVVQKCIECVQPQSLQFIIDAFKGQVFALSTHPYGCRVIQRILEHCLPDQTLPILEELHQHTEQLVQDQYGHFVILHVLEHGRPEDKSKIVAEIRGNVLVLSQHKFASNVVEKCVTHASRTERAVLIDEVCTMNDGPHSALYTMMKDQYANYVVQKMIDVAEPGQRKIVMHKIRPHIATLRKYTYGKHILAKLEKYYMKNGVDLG
# How it was run: as §1
# PUM1 PUF domain R5-SGG = PUM1 PUF domain R5-SGG (Homo sapiens, UniProt Q14671 828-1176, C1007S;R1008G;Q1011G)
# How it was run: as §1
# PUM1 PUF domain R4-QHK = PUM1 PUF domain R4-QHK (Homo sapiens, UniProt Q14671 828-1176, N971Q;Q975K)
# How it was run: as §1
# PUM1 PUF domain R5-HNR = PUM1 PUF domain R5-HNR (Homo sapiens, UniProt Q14671 828-1176, C1007H;R1008N;Q1011R)
# How it was run: as §1
sequence,measurement,setting,value
GGCUAGAACUAGUGGAUCCCCCGGCGCCCGGCGGCUCGAGCCCGGGUAAGUGUAAUUAGUCUGCAUGCCGCCGGGCGCCAUGCCUGCAGGUCGACUCUAGAAAACAUG,binding signal,PUM1 PUF domain R3-FRM,0.74 log2 enrichment (interaction score)
same,binding signal,PUM1 PUF domain R3-RQW,2.52 log2 enrichment (interaction score)
GGCUAGAACUAGUGGAUCCCCCGGCGCCCGGCGGCUCGAGCCCGGGUAAGUUUAAAUAGUCUGCAUGCCGCCGGGCGCCAUGCCUGCAGGUCGACUCUAGAAAACAUG,binding signal,PUM1 PUF domain R7-GQR,2.78 log2 enrichment (interaction score)
same,binding signal,PUM1 PUF domain R7-EFR,2.09 log2 enrichment (interaction score)
GGCUAGAACUAGUGGAUCCCCCGGCGCCCGGCGGCUCGAGCCCGGGUAAGUGUAAAUGGUCUGCAUGCCGCCGGGCGCCAUGCCUGCAGGUCGACUCUAGAAAACAUG,binding signal,PUM1 PUF domain R1-RVM,1.04 log2 enrichment (interaction score)
GGCUAGAACUAGUGGAUCCCCCGGCGCCCGGCGGCUCGAGCCCGGGUAAGUGUCAAUAGUCUGCAUGCCGCCGGGCGCCAUGCCUGCAGGUCGACUCUAGAAAACAUG,binding signal,PUM1 PUF domain R5-RAR,3.66 log2 enrichment (interaction score)
same,binding signal,PUM1 PUF domain R5-RQL,2.74 log2 enrichment (interaction score)
same,binding signal,PUM1 PUF domain R5-FRL,2.63 log2 enrichment (interaction score)
GGCUAGAACUAGUGGAUCCCCCGGCGCCCGGCGGCUCGAGCCCGGGUAAGUGUAAGUAGUCUGCAUGCCGCCGGGCGCCAUGCCUGCAGGUCGACUCUAGAAAACAUG,binding signal,PUM1 PUF domain R3-FCV,4.56 log2 enrichment (interaction score)
same,binding signal,PUM1 PUF domain R3-FRM,5.33 log2 enrichment (interaction score)
GGCUAGAACUAGUGGAUCCCCCGGCGCCCGGCGGCUCGAGCCCGGGUAAGUGUAAAUUGUCUGCAUGCCGCCGGGCGCCAUGCCUGCAGGUCGACUCUAGAAAACAUG,binding signal,PUM1 PUF domain R1-SPE,2.78 log2 enrichment (interaction score)
same,binding signal,PUM1 PUF domain R1-RVM,2.87 log2 enrichment (interaction score)
same,binding signal,PUM1 PUF domain R1-RCV,1.82 log2 enrichment (interaction score)
same,binding signal,PUM1 PUF domain R1-KLE,4.05 log2 enrichment (interaction score)
GGCUAGAACUAGUGGAUCCCCCGGCGCCCGGCGGCUCGAGCCCGGGUAAGUGUAUAUAGUCUGCAUGCCGCCGGGCGCCAUGCCUGCAGGUCGACUCUAGAAAACAUG,binding signal,PUM1 PUF domain R4-FAA,2.2 log2 enrichment (interaction score)
same,binding signal,PUM1 PUF domain R4-PHC,4.13 log2 enrichment (interaction score)
GGCUAGAACUAGUGGAUCCCCCGGCGCCCGGCGGCUCGAGCCCGGGUAAGUGUAAAUCGUCUGCAUGCCGCCGGGCGCCAUGCCUGCAGGUCGACUCUAGAAAACAUG,binding signal,PUM1 PUF domain R1-RVM,3.24 log2 enrichment (interaction score)
same,binding signal,PUM1 PUF domain R1-RCV,3.67 log2 enrichment (interaction score)
same,binding signal,PUM1 PUF domain R1-KLE,3.36 log2 enrichment (interaction score)
GGCUAGAACUAGUGGAUCCCCCGGCGCCCGGCGGCUCGAGCCCGGGUAAGUGUAAAUAGUCUGCAUGCCGCCGGGCGCCAUGCCUGCAGGUCGACUCUAGAAAACAUG,binding signal,PUM1 PUF domain R5-DFL,3.51 log2 enrichment (interaction score)
same,binding signal,PUM1 PUF domain R4-CLQ,3.83 log2 enrichment (interaction score)
same,binding signal,PUM1 PUF domain R5-RAR,0.57 log2 enrichment (interaction score)
same,binding signal,PUM1 PUF domain R6-HFL,2.57 log2 enrichment (interaction score)
same,binding signal,PUM1 PUF domain R5-FRL,1.49 log2 enrichment (interaction score)
GGCUAGAACUAGUGGAUCCCCCGGCGCCCGGCGGCUCGAGCCCGGGUAAGUCUAAAUAGUCUGCAUGCCGCCGGGCGCCAUGCCUGCAGGUCGACUCUAGAAAACAUG,binding signal,PUM1 PUF domain R7-EFR,2.21 log2 enrichment (interaction score)
GGCUAGAACUAGUGGAUCCCCCGGCGCCCGGCGGCUCGAGCCCGGGUAAGUGUGAAUAGUCUGCAUGCCGCCGGGCGCCAUGCCUGCAGGUCGACUCUAGAAAACAUG,binding signal,PUM1 PUF domain R5-SGG,3.53 log2 enrichment (interaction score)
same,binding signal,PUM1 PUF domain R5-FRL,0.24 log2 enrichment (interaction score)
GGCUAGAACUAGUGGAUCCCCCGGCGCCCGGCGGCUCGAGCCCGGGUAAGUGUACAUAGUCUGCAUGCCGCCGGGCGCCAUGCCUGCAGGUCGACUCUAGAAAACAUG,binding signal,PUM1 PUF domain R4-QHK,3.41 log2 enrichment (interaction score)
same,binding signal,PUM1 PUF domain R4-PHC,3.16 log2 enrichment (interaction score)
GGCUAGAACUAGUGGAUCCCCCGGCGCCCGGCGGCUCGAGCCCGGGUAAGUGUUAAUAGUCUGCAUGCCGCCGGGCGCCAUGCCUGCAGGUCGACUCUAGAAAACAUG,binding signal,PUM1 PUF domain R5-HNR,4.6 log2 enrichment (interaction score)
same,binding signal,PUM1 PUF domain R5-RAR,2.31 log2 enrichment (interaction score)
same,binding signal,PUM1 PUF domain R5-FRL,1.67 log2 enrichment (interaction score)
